# Inconclusive results are not listed. Where a call stands in place of a potency, no number is given. Activity calls are given as the source filed them. The call rests on the fitted dose curve; in most records, active means well fitted curve in the direction sought with a large enough effect; inconclusive means small, poorly fitted or top-dose-only effect, or another doubt; inactive means no such curve, though single readings can be large; an effect the other way counts as inactive or inconclusive.
# Key:
# [1] = qHTS of pediatric cancer cell lines to identify multiple opportunities for drug repurposing: Primary screen for RD cells (AID 1347104); further: nearly all actives have a fitted effect of over 55% in size; further: potency means the concentration at half of the fitted maximal effect
# Method in brief: (§1)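 ATP-based luminescence (CellTiter-Glo) quantifies viability after a 48-hour exposure. Compounds are dosed across 8 or 11 final concentrations; DMSO and 2.3 µM bortezomib serve as controls.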
# [2] = qHTS of pediatric cancer cell lines to identify multiple opportunities for drug repurposing: Primary screen for MG 63 (6-TG R) cells (AID 1347105); further: nearly all actives have a fitted effect of over 50% in size; further: potency means the concentration at half of the fitted maximal effect
# Method in brief: as §1
# [3] = qHTS of pediatric cancer cell lines to identify multiple opportunities for drug repurposing: Primary screen for control Hh wild type fibroblast cells (AID 1347106);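 further: series mostly up to about 46 µM; a drop in luminescence marks cytotoxicity and a rise apparent proliferation; nearly all actives have a fitted effect of over 55% in size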
# Method in brief: (§2)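 Viability after 48 h compound treatment at 37C, 500-1,000 cells/well, read as ATP luminescence with CellTiter-Glo. Primary screens used 11-point (MIPE, 0.78 nM-46 µM) or 8-point (NPC, 0.59 nM-46 µM) final concentrations; follow-up screens used 11-point dilutions.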
# [4] = qHTS of pediatric cancer cell lines to identify multiple opportunities for drug repurposing: Primary screen for Rh30 cells (AID 1347107); further: series mostly up to about 46 µM; nearly all actives have a fitted effect of over 75% in size
# Method in brief: as §2
# [5] = qHTS of pediatric cancer cell lines to identify multiple opportunities for drug repurposing: Primary screen for OHS-50 cells (AID 1347103); further: nearly all actives have a fitted effect of over 40% in size; further: potency means the concentration at half of the fitted maximal effect
# Method in brief: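 Cells (500-1,000/well) rested 5 h, then received compounds for 48 h; metabolically active cells were measured by CellTiter-Glo luminescence. Final concentrations spanned up to 46 µM (MIPE, 11-point) or 0.59 nM-46 µM (NPC, 8-point) in primary screens, 11-point in follow-ups.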
# [6] = qHTS of pediatric cancer cell lines to identify multiple opportunities for drug repurposing: Confirmatory screen for A673 cells (AID 1347110); further: nearly all actives have a fitted effect of over 65% in size; further: potency means the concentration at half of the fitted maximal effect
# Method in brief: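 Cells plated at 500-1,000/well were treated five hours later with multi-point dilutions up to 46 µM final. After two days, CellTiter-Glo was added and luminescence read.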
# [7] = qHTS of pediatric cancer cell lines to identify multiple opportunities for drug repurposing: Confirmatory screen for SK-N-MC cells (AID 1347111);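 further: potency means the concentration at half of the fitted maximal effect; cells exposed to compound for 48 h before the readout; nearly all actives have a fitted effect of over 70% in size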
# Method in brief: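 SK-N-MC cells at 500-1,000 cells/well in growth media were pre-incubated 5 h, then exposed to compounds at 11-point dilutions for 48 h at 37 degrees C, 5% CO2. Viability was read as CellTiter-Glo luminescence.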
# [8] = qHTS of pediatric cancer cell lines to identify multiple opportunities for drug repurposing: Confirmatory screen for NB-EBc1 cells (AID 1347115); further: nearly all actives have a fitted effect of over 45% in size; further: potency means the concentration at half of the fitted maximal effect
# Method in brief: as §2
# [9] = qHTS of pediatric cancer cell lines to identify multiple opportunities for drug repurposing: Confirmatory screen for TC32 cells (AID 1347118); further: potency means the concentration at half of the fitted maximal effect; nearly all actives have a fitted effect of over 65% in size
# Method in brief: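 Luminescent CellTiter-Glo read-out of metabolically active TC32 cells after 48 h compound exposure. Primary: MIPE 11-point, 0.78 nM–46 µM; NPC 8-point, 0.59 nM–46 µM. Confirmatory: 11-point dilutions.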
# [10] = qHTS of pediatric cancer cell lines to identify multiple opportunities for drug repurposing: Confirmatory screen for MG 63 (6-TG R) cells (AID 1347119); further: nearly all actives have a fitted effect of over 55% in size; further: potency means the concentration at half of the fitted maximal effect
# Method in brief: as §2
# [11] = qHTS of pediatric cancer cell lines to identify multiple opportunities for drug repurposing: Confirmatory screen for control Hh wild type fibroblast cells (AID 1347121); further: nearly all actives have a fitted effect of over 70% in size; further: potency means the concentration at half of the fitted maximal effect
# Method in brief: as §2
# [12] = qHTS of pediatric cancer cell lines to identify multiple opportunities for drug repurposing: Primary screen for Rh41 cells (AID 1347108); further: nearly all actives have a fitted effect of over 70% in size; further: potency means the concentration at half of the fitted maximal effect
# Method in brief: as §1
# [13] = qHTS of pediatric cancer cell lines to identify multiple opportunities for drug repurposing: Confirmatory screen for U-2 OS cells (AID 1347122); further: nearly all actives have a fitted effect of over 65% in size; further: potency means the concentration at half of the fitted maximal effect
# Method in brief: as §2
# [14] = qHTS of pediatric cancer cell lines to identify multiple opportunities for drug repurposing: Confirmatory screen for Rh41 cells (AID 1347123); further: nearly all actives have a fitted effect of over 60% in size; further: potency means the concentration at half of the fitted maximal effect
# Method in brief: as §2
# [15] = qHTS of pediatric cancer cell lines to identify multiple opportunities for drug repurposing: Confirmatory screen for NB1643 cells (AID 1347109); further: nearly all actives have a fitted effect of over 45% in size; further: potency means the concentration at half of the fitted maximal effect
# Method in brief: as §2
# [16] = qHTS of pediatric cancer cell lines to identify multiple opportunities for drug repurposing: Confirmatory screen for BT-12 cells (AID 1347112); further: potency means the concentration at half of the fitted maximal effect; nearly all actives have a fitted effect of over 55% in size
# Method in brief: as §2
# [17] = qHTS of pediatric cancer cell lines to identify multiple opportunities for drug repurposing: Confirmatory screen for DAOY cells (AID 1347114); further: nearly all actives have a fitted effect of over 65% in size; further: potency means the concentration at half of the fitted maximal effect
# Method in brief: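 Viability measured as metabolically active cells via CellTiter-Glo luminescence following 48 hours of compound exposure, 11-point dilutions in confirmatory testing. 500-1,000 cells/well plated 5 hours before dosing; controls were DMSO and 2.3 µM bortezomib.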
# [18] = qHTS of pediatric cancer cell lines to identify multiple opportunities for drug repurposing: Confirmatory screen for BT-37 cells (AID 1347117)
# Method in brief: as §2
# [19] = qHTS of pediatric cancer cell lines to identify multiple opportunities for drug repurposing: Confirmatory screen for Rh18 cells (AID 1347125); further: nearly all actives have a fitted effect of over 55% in size
# Method in brief: as §2
smiles,measurement,setting,value
CN[C@@H]1Cc2cccc3[nH]c(=O)n(c23)C1,Potency,[1],inactive
same,Potency,[2],inactive
same,Potency,[3],inactive
same,Potency,[4],inactive
CO/C=C(/C(=O)OC)c1ccccc1Oc1cc(Oc2ccccc2C#N)ncn1,Potency,[5],14200 nM (active)
same,Potency,[3],inactive
C=C[C@@H]1CN2CCC1C[C@H]2[C@H](O)c1ccnc2ccccc12 (stereo partly specified),Potency,[1],37200 nM (active)
same,Potency,[2],inactive
same,Potency,[3],inactive
CCCCCC[C@H]1C(=O)O[C@H](C)[C@H](NC(=O)c2cccc(NC=O)c2O)C(=O)O[C@@H](C)[C@@H]1OC(=O)CC(C)C,Potency,[5],61.1 nM (active)
same,Potency,[3],inactive
same,Potency,[6],13100 nM (active)
same,Potency,[7],46.5 nM (active)
same,Potency,[8],14.7 nM (active)
same,Potency,[9],117 nM (active)
same,Potency,[10],13.1 nM (active)
same,Potency,[11],16.5 nM (active)
COC1=C[C@@H]2[C@@H]3Cc4ccc(OC)c(O)c4[C@]2(CCN3C)CC1=O,Potency,[5],inactive
same,Potency,[12],3720 nM (active)
CC[C@@H](C(N)=O)N1CCCC1=O,Potency,[5],inactive
same,Potency,[2],inactive
same,Potency,[3],inactive
same,Potency,[4],inactive
same,Potency,[12],inactive
COC(=O)[C@@H](N)CCCN=C(N)N[N+](=O)[O-],Potency,[5],inactive
same,Potency,[2],inactive
same,Potency,[4],inactive
same,Potency,[12],inactive
Cc1c(N)nc([C@H](CC(N)=O)NC[C@@H](N)C(N)=O)nc1C(=O)N[C@H](C(=O)N[C@@H](C)[C@H](O)[C@@H](C)C(=O)N[C@@H](C(=O)NCCc1nc(-c2nc(C(=O)NCCC[S+](C)C)cs2)cs1)[C@@H](C)O)C(O[C@H]1O[C@H](CO)[C@H](O)[C@@H](O)[C@@H]1O[C@H]1O[C@H](CO)[C@@H](O)[C@H](OC(N)=O)[C@H]1O)c1cnc[nH]1 (stereo partly specified),Potency,[5],1720 nM (active)
same,Potency,[2],590 nM (active)
same,Potency,[4],inactive
same,Potency,[12],inactive
same,Potency,[6],9270 nM (active)
same,Potency,[11],inactive
same,Potency,[13],inactive
same,Potency,[14],inactive
Cc1ccccc1-n1c(Cn2ncc3c(N)ncnc32)nc2cccc(C)c2c1=O,Potency,[5],6.9 nM (active)
same,Potency,[3],inactive
same,Potency,[12],935 nM (active)
same,Potency,[15],522 nM (active)
same,Potency,[6],inactive
same,Potency,[7],1040 nM (active)
same,Potency,[16],18500 nM (active)
same,Potency,[17],inactive
same,Potency,[18],293 nM (active)
same,Potency,[9],1850 nM (active)
same,Potency,[11],inactive
same,Potency,[13],inactive
same,Potency,[14],inactive
CC(=O)OCC1=C(C(=O)O)N2C(=O)[C@@H](N)[C@@H]2SC1,Potency,[5],1370 nM (active)
same,Potency,[2],inactive
same,Potency,[3],inactive
same,Potency,[4],inactive
same,Potency,[12],inactive
COc1ccc(N(C(=O)Oc2c(C)cccc2C)c2ccnc(Nc3ccc(N4CCN(C)CC4)cc3)n2)c(OC)c1,Potency,[5],9680 nM (active)
same,Potency,[4],inactive
same,Potency,[12],inactive
COc1cc2cc(c1Cl)N(C)C(=O)C[C@H](OC(=O)C(C)C)[C@]1(C)O[C@H]1[C@H](C)[C@@H]1C[C@@](O)(NC(=O)O1)[C@H](OC)C=CC=C(C)C2,Potency,[5],1 nM (active)
same,Potency,[2],inactive
same,Potency,[3],inactive
same,Potency,[4],inactive
same,Potency,[12],inactive
same,Potency,[15],65700 nM (active)
same,Potency,[6],1 nM (active)
same,Potency,[7],1.3 nM (active)
same,Potency,[16],1.6 nM (active)
same,Potency,[17],3.7 nM (active)
same,Potency,[18],1 nM (active)
same,Potency,[9],0.4 nM (active)
same,Potency,[10],1 nM (active)
same,Potency,[11],inactive
CC(=Cc1csc(C)n1)[C@@H]1C[C@H]2O[C@]2(C)CCC[C@H](C)[C@@H](O)[C@@H](C)C(=O)C(C)(C)[C@@H](O)CC(=O)O1,Potency,[5],1 nM (active)
same,Potency,[3],inactive
same,Potency,[4],inactive
same,Potency,[6],7.4 nM (active)
same,Potency,[7],5.9 nM (active)
same,Potency,[17],11.7 nM (active)
same,Potency,[18],5.2 nM (active)
same,Potency,[9],3.7 nM (active)
same,Potency,[10],3.3 nM (active)
same,Potency,[13],26.1 nM (active)
same,Potency,[14],10.4 nM (active)
Nc1ccc([N+](=O)[O-])cc1,Potency,[2],inactive
same,Potency,[3],inactive
same,Potency,[4],inactive
same,Potency,[12],inactive
C[C@]12CC[C@H]3[C@@H](CCC4=CC(=O)CC[C@@]43C)[C@H]1CC[C@H]2O,Potency,[1],inactive
same,Potency,[2],inactive
same,Potency,[3],inactive
same,Potency,[4],inactive
same,Potency,[12],inactive
O=C(Oc1ccc([N+](=O)[O-])cc1)N1CCC(C(O)(c2ccc3c(c2)OCO3)c2ccc3c(c2)OCO3)CC1,Potency,[1],inactive
same,Potency,[2],inactive
same,Potency,[3],inactive
same,Potency,[4],inactive
same,Potency,[12],inactive
CCO/N=C(\CC)C1=C(O)CC(c2c(C)cc(C)cc2C)CC1=O (stereo unspecified),Potency,[1],inactive
same,Potency,[2],inactive
same,Potency,[3],inactive
same,Potency,[4],inactive
same,Potency,[12],inactive
CCCCOC(=O)c1ccccc1C(=O)OCc1ccccc1,Potency,[1],inactive
same,Potency,[2],inactive
same,Potency,[3],inactive
same,Potency,[4],inactive
same,Potency,[12],inactive
C[C@]12Cc3cn[nH]c3C[C@@H]1CC[C@@H]1[C@H]2CC[C@@]2(C)[C@H]1CC[C@]2(C)O,Potency,[1],inactive
same,Potency,[2],inactive
same,Potency,[3],inactive
same,Potency,[12],inactive
same,Potency,[15],inactive
same,Potency,[6],inactive
same,Potency,[8],inactive
same,Potency,[10],inactive
same,Potency,[11],inactive
same,Potency,[13],inactive
same,Potency,[14],inactive
same,Potency,[19],inactive
Nc1ccc(N=Nc2ccccc2)cc1,Potency,[3],inactive
same,Potency,[12],inactive
O=C(O)CNC(=O)c1c(O)c2ccccc2n(Cc2ccccc2)c1=O,Potency,[1],inactive
same,Potency,[2],inactive
same,Potency,[3],inactive
same,Potency,[4],inactive
same,Potency,[12],inactive
Clc1ccccc1C(c1ccccc1)(c1ccccc1)n1cccn1,Potency,[1],inactive
same,Potency,[2],inactive
same,Potency,[3],inactive
same,Potency,[4],inactive
same,Potency,[12],inactive
COc1nn(CSP(=S)(OC)OC)c(=O)s1,Potency,[3],inactive
COc1ccc(C(c2ccc(OC)cc2)C(Cl)(Cl)Cl)cc1,Potency,[3],inactive
CCCCCCCCCC(CC)c1ccc(S(=O)(=O)O)cc1 (stereo unspecified),Potency,[1],inactive
same,Potency,[2],inactive
same,Potency,[3],inactive
same,Potency,[4],inactive
same,Potency,[12],inactive
c1ccc2c(CN3CCNCC3)cccc2c1,Potency,[1],inactive
same,Potency,[2],inactive
same,Potency,[3],inactive
same,Potency,[4],inactive
same,Potency,[12],inactive
O=c1cccc2n1CC1CNC[C@H]2C1,Potency,[1],18700 nM (active)
same,Potency,[12],11800 nM (active)
C[C@]12CC[C@H](O)CC1=CC[C@H]1[C@H]3CCC(=O)[C@@]3(C)CC[C@@H]12,Potency,[1],inactive
same,Potency,[3],inactive

# — PubChem BioAssay (NCATS)
